Records with an inconclusive call do not appear. Unmarked numbers belong to inactive results. The source made the active and inactive calls. Unless noted, calls come from the whole dose curve; as a rule, active = well fitted curve in the direction sought with a large enough effect; inconclusive = small, poorly fitted or top-dose-only effect, or another doubt; inactive = no such curve, though single readings can be large; an effect the other way counts as inactive or inconclusive.

We go through 40 compounds from PubChem BioAssay (NCATS).
Potency is the fitted concentration of half-maximal effect.

Cytochrome P450 2C9 (Homo sapiens), sequence (P11712 whole entry, looked up): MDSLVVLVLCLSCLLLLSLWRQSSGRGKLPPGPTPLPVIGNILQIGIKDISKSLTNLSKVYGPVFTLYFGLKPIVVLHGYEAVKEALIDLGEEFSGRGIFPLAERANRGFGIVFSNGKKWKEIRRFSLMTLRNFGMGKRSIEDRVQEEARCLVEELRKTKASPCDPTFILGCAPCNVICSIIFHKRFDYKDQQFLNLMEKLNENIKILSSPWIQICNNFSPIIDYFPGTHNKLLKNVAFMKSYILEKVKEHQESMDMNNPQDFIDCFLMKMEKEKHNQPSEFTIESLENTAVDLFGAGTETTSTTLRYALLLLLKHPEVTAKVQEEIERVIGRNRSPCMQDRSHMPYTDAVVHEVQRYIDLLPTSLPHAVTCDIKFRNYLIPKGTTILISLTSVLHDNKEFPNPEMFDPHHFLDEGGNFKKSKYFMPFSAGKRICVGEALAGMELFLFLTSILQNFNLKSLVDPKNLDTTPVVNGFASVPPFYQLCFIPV
N-terminal Xaa-Pro-Lys N-methyltransferase 1 (Homo sapiens), sequence (Q9BV86 whole entry, looked up): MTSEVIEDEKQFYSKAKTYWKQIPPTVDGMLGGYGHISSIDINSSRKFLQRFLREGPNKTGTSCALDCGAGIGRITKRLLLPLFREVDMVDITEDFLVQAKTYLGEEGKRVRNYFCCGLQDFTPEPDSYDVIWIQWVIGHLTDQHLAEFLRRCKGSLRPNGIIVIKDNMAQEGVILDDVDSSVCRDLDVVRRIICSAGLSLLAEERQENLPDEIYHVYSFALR

One assay concerns the target Cytochrome P450 2C9 (Homo sapiens) (UniProt P11712). In words: Cytochrome P450 family 2 subfamily C member 9 (CYP2C9) small molecule antagonists: luciferase biochemical (cell-free) qHTS assay (AID 1645842; active = well fitted curve in the direction sought with a large enough effect in the repeat runs; an effect the other way counts as inactive or inconclusive; note: nearly all actives have a fitted effect of over 55% in size; for activity change, negative = inhibition: % is set by controls: 0 for no effect and ±100 for the full control effect). As to conditions: P450-Glo CYP2C9 enzyme assay, luciferin luminescence; series mostly up to 57.4 µM; activity change, negative = inhibition: at the top concentration. The procedure, abridged: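 P450-Glo CYP2C9 system: proluciferin substrate with enzyme in mix containing 0.4% BSA, 10 min at room temperature, then NADPH regeneration solution added and incubated 1 h at 37C. Detection reagent stopped reaction; luminescence read after 20 min as RLU.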
Background: qHTS replaces the single test concentration by a dilution series.
Take `CC(C)(C)c1ccc(-c2nc(SCC(=O)Nc3ccc(Cl)cc3)[nH]c(=O)c2C#N)cc1`: the Potency is 3.01 µM (active).
Consider `COc1ccccc1NC(=O)CSc1nc(-c2ccc(C(C)(C)C)cc2)c(C#N)c(=O)[nH]1`, for which the Potency was 0.756 µM (active).
In the case of `CCCOC(=O)c1cc(O)c(O)c(O)c1`, the “activity change, negative = inhibition” value was -0.634%.
On the same count and under the same terms, the result for `CCN(CC)C(=O)[C@]1(c2ccccc2)C[C@H]1CN` reads -10.7%.
Same read-out and setting: the result for `Nc1nc(NC2CC2)c2ncn([C@H]3C=C[C@@H](CO)C3)c2n1` reads -13.9%.

The next assay has as its target N-terminal Xaa-Pro-Lys N-methyltransferase 1 (Homo sapiens) (UniProt Q9BV86). In words: Confirmatory qHTS for Inhibitors of N-terminal methyltransferase 1 (NTMT1): MTaseGlo Assay (AID 1645874).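 For activity change, negative = inhibition: luminescence from SAH made as NTMT1 methylates SPKRIA peptide using SAM; 0% = DMSO control and -100% = no-enzyme control.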 Note: nearly all actives have a fitted effect of over 65% in size. As to conditions: NTMT1 enzyme, MTase-Glo SAH luminescence; series mostly up to 100 µM; activity change, negative = inhibition: at the top concentration. The procedure, abridged: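 Inhibition was derived from luminescence after SAH-to-ATP conversion, scaled between no-enzyme and DMSO wells, then fitted by 4-parameter Hill. Conditions: 125 nM NTMT1, 100 uM SAM, 1 uM SPKRIA, 30 min RT.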
Turning to `CCCn1c(/C=C/c2ccccc2)nc2ccccc21`, the “activity change, negative = inhibition” value was -25.8%.
With `Cc1ccc(-n2ncc3c(NCCO)ncnc32)cc1Cl`, the Potency was 31.6 µM (active).
On to `COc1ccccc1C(=O)Nc1onc2c1CCCC2`, for which the “activity change, negative = inhibition” value is -3.96%.
For the compound `c1csc(-c2nc3ccccn3c2Nc2ccc3c(c2)OCCO3)c1`, the Potency is 6.49 µM (active).
Still for that read-out and setting: the result for `Cc1ccc(Nc2ncnc3c2cnn3-c2ccccc2)c(C)c1` reads 3.98 µM (active); that for `Cc1cccc2nc(-c3ccc(Cl)s3)c(Nc3ccc4c(c3)OCCO4)n12`, 3.25 µM (active); that for `COc1ccc(C(=O)Nc2noc3ccccc23)cc1`, 39.8 µM (active).
Same read-out and setting: the result for `CC(C)CCNc1ncnc2c1cnn2-c1cccc(Cl)c1` reads 14.1 µM (active).
As to `CCOc1ccccc1N1CC(c2nc3ccccc3n2CCCCOc2cc(C)ccc2C)CC1=O` (stereo not given), the “activity change, negative = inhibition” value was 9.65%.
On to `COc1cc2nc(N3CCCC3)nc(NC3CC3)c2cc1OC`, for which the Potency was 38.8 µM (active).
Still for that read-out and setting: the value for `COc1cc2c(NC3CCN(CC4CCCCC4)CC3)nc(N3CCCN(C)CC3)nc2cc1OCCCN1CCCCC1` was 34.5 µM (active).
Consider `Cc1ccc2nc(-c3ccc(O)cc3)c(Nc3ccc(Cl)cc3)n2c1`, for which the “activity change, negative = inhibition” value is -9.35%.
Take `O=C(Nc1onc2c1CCCC2)c1ccccc1`: the “activity change, negative = inhibition” value was -5.5%.
Same read-out and setting: the value for `O=C(Nc1noc2ccccc12)c1c(F)cccc1F` was -15.3%.
On to `COc1cc2c(NC3CCN(C(C)C)CC3)nc(N3CCCN(c4ccccc4)CC3)nc2cc1OCCCN1CCCC1`, for which the Potency was 55.5 µM (active).
In the case of `COc1cc2c(NC3CCN(C(C)C)CC3)nc(N3CCCN(CC4CCCCC4)CC3)nc2cc1OCCCN1CCCC1`, the Potency was 34.5 µM (active).
Still for that read-out and setting: the result for `O=C(Nc1nc2c(s1)CCCC2)c1ccccc1F` reads 39.8 µM (active); that for `COc1cc(-c2nc3ccc(Cl)cn3c2Nc2ccc3c(c2)OCO3)ccc1O`, 5.15 µM (active).
As for `CCCOc1ccccc1C(=O)Nc1nc2c(s1)CCCC2`, the “activity change, negative = inhibition” value is -17.2%.
Turning to `COc1cc2nc(N3CCOCC3)nc(NC(C)C)c2cc1OC`, the Potency was 34.5 µM (active).
As to `COc1cc2nc(Nc3ccc(C)c(C)c3)nc(N)c2cc1OC`, the Potency was 39.8 µM (active).
Still for that read-out and setting: the result for `Cc1ccc(C)n1-c1cccc(C(=O)O)c1` reads 6.02 µM (active); that for `COc1cc2c(NC3CCN(C(C)C)CC3)nc(N3CCCCC3)nc2cc1OCCCN1CCCCC1`, 38.8 µM (active).
The same measure, in the same setting: the value for `Cc1ccc(-n2ncc3c(NCCCN(C)C)ncnc32)cc1Cl` was 39.8 µM (active); that for `Clc1cccc(-c2nc3ccccn3c2Nc2ccc3c(c2)OCCO3)c1` was 4.09 µM (active).
On the same count and under the same terms, the result for `COc1cc2c(NC3CCN(C(C)C)CC3)nc(N3CCCN(C4CCCCC4)CC3)nc2cc1OCCCN1CCCCC1` reads 34.5 µM (active); that for `Cc1cccc(-n2cnc3cc(C(=O)NC4CCCC4)ccc32)c1`, 39.8 µM (active).
In the case of `COc1ccc(C(=O)Nc2onc3c2CCCC3)cc1`, the “activity change, negative = inhibition” value is -17.4%.
In the case of `Oc1cccc(Nc2nc(-c3ccccc3)nc3ccccc23)c1`, the Potency was 15.8 µM (active).
With `CNc1sc(-c2cccc3ccccc23)nc1C#N`, the “activity change, negative = inhibition” value was -9.3%.
As for `COc1cc(-c2nc3ccc(Cl)cn3c2Nc2ccc3c(c2)OCCO3)ccc1O`, the Potency was 5.15 µM (active).
Still for that read-out and setting: the result for `COc1ccc(Nc2ncnc3sc4c(c23)CCCC4)cc1` reads 15.8 µM (active).
As to `COC(=O)c1ccc(NC(=O)CSc2nc3ccc(OC)cc3[nH]2)cc1`, the “activity change, negative = inhibition” value is 28.1% [at 51.5 µM].
Turning to `O=S(=O)(c1cccc(Cl)c1)n1c(/C=C/c2ccccc2Cl)nc2ccccc21`, the Potency is 6.76 µM (active).
On the same count and under the same terms, the value for `N#CNC(=O)c1ccc(-n2cccc2/C=C2\NC(=O)N(CC(=O)Nc3ccc(F)cc3)C2=O)cc1` was 7.58 µM (active).
